A number with no mark means an inactive call. How the calls were made is not given here.
What follows are molecules tested against Pantothenate synthetase (Mycobacterium tuberculosis (strain ATCC 25618 / H37Rv)) (UniProt P9WIL5) (assay: Coupled enzyme confirmation of inhibitors against recombinant Mtb PanC (AID 375;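 further: 0% = full reaction with vehicle and 100% = no enzyme background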)). Conditions: coupled enzyme assay; at 10 µM, hits give high values.
Sequence of Pantothenate synthetase (Mycobacterium tuberculosis (strain ATCC 25618 / H37Rv)) (P9WIL5 whole entry, looked up): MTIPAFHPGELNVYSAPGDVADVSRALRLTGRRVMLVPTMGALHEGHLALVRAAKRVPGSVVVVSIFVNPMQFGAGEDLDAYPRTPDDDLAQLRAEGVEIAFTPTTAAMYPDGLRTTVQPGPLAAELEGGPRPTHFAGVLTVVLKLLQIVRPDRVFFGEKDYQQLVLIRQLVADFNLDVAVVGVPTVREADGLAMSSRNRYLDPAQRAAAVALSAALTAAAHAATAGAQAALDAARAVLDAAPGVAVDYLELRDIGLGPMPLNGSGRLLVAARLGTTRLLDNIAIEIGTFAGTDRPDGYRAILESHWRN

Row | SMILES | inhibition
1 | COc1cc(CC(=O)Oc2ccc3c(c2)OCO3)cc(OC)c1OC | 0%
2 | CCc1cc2ccc(C)cc2nc1SCC(=O)N1CCN(C(=O)c2ccco2)CC1 | 0%
3 | COc1cc(NC(=O)c2cc(OC)c(OC)c(OC)c2)c(OC)cc1NC(=O)CN1CCCCC1 | 1%
4 | O=C(c1ccccc1)N1CCN(Cc2ccccc2Br)CC1 | 3%
5 | COC(=O)c1cccc(Oc2nc3c(c(=O)n(C)c(=O)n3C)n2C(C)C)c1 | 1%
6 | Cc1cc(C)cc(NC(=O)CCNS(=O)(=O)c2ccc3c(c2)oc(=O)n3C)c1 | 0%
7 | Cc1cc(C)nc(NC(=O)c2ccc(OC(C)C)cc2)n1 | 0%
8 | Cc1nc2ccc(N3C(=O)CCC3=O)cc2[nH]1 | 5%
9 | Cc1sc2ncnc(Oc3ccc(-n4ccnc4)cc3)c2c1C | 4%
10 | O=C(Nc1ccccc1)N1C(=O)C2(OCCO2)c2ccccc21 | 0%
11 | CCCn1c(OC)nc2c1c(=O)n(C)c(=O)n2C | 0%
12 | CCN(CC)CCCN1C(=O)C(O)=C(C(C)=O)C1c1cccc(OC)c1 (stereo not given) | 0%
13 | CCOCCn1c(CN2CCN(CC)CC2)nc2c1c(=O)n(C)c(=O)n2C | 0%
14 | COC(=O)c1ccccc1NC(=O)c1noc2c1CCC2 | 0%
15 | O=S(=O)(Nc1cccnc1)c1cc(Cl)ccc1Cl | 0%
16 | Cc1ccc(S(=O)(=O)NC(=O)NN2CCCCCC2)cc1 | 4%
17 | CC(C)C(=O)Nc1ccc(-c2nc3cccnc3o2)cc1 | 2%
18 | CC(C)N(C=O)C1(C(=O)NC2CCCCC2)CCCCC1 | 4%
19 | O=C(COc1ccccc1)Nc1nc2ccccc2[nH]1 | 0%
20 | Cc1nc(N)c(C#N)c(-c2cccnc2)c1C | 0%

Row | SMILES | inhibition
21 | CN(C)c1ccc(NC(=O)Nc2cccc(Cl)c2)cc1 | 0%
22 | CCc1ccc(C(=O)NC2CCCCC2)s1 | 0%
23 | O=C(Nc1ccccc1)N(CCN1CCOCC1)Cc1ccccc1F | 0%
24 | O=C(COC(=O)c1cc(S(=O)(=O)N2CCOCC2)ccc1O)NCC1CCCO1 (stereo not given) | 15%
25 | C[C@H](CS)C(=O)N1CCC[C@H]1C(=O)O | 2%
26 | CCOC(=O)c1[nH]c2ccc(C)cc2c1NC(=O)CN1CCCCC1 | 3%
27 | CCCOC(=O)c1ccc(-c2c(C)noc2-c2ccc(OC)cc2O)o1 | 0%
28 | O=C(CCN1C(=O)c2ccccc2C1=O)N1CCN(C(=O)c2ccccc2)CC1 | 0%
29 | Cc1cc(NS(=O)(=O)c2ccc(NC(=O)Nc3ccc4c(c3)OCO4)cc2)no1 | 0%
30 | O=C(CSc1ncnc2c1oc1ccccc12)Nc1ccccc1F | 2%
31 | Cc1cccc(NC(=O)Nc2cccc(C#N)c2)n1 | 1%
32 | COc1cc(-c2nc(-c3ccncc3)no2)cc(OC)c1OC | 2%
33 | c1ccc(CSCc2cn3ccsc3n2)cc1 | 0%
34 | CC(=O)O[C@]1(C(C)=O)CC[C@H]2[C@@H]3C=C(Cl)C4=CC(=O)CC[C@]4(C)[C@H]3CC[C@@]21C | 0%
35 | CCc1cc(=O)oc2cc(OC(C)=O)cc(OC(C)=O)c12 | 0%
36 | CCOC(=O)C1=C(O)C(=O)N(c2ccc(S(N)(=O)=O)cc2)C1c1ccccc1 (stereo not given) | 0%
37 | C/C(N)=C(\C#N)C(=O)NCCc1ccccn1 | 0%
38 | Cc1c(C(=O)OC(C)C)[nH]c2c1C(=O)CCC2 | 0%
39 | O=c1cc(CSc2nnnn2-c2ccccc2)nc2scc(-c3ccccc3)n12 | 3%
40 | CCOC(=O)c1c(NC(=O)c2cccs2)sc2c1CCN(C(=O)OCC)C2 | 0%
